TIM10 inh: growth inhibitors of isogenic TIM10 control yeast, primary screen, counter-screen for tim10-1 yeast inhibitor project, luminescence, uHTS; S. cerevisiae TIM10 strain growth, BacTiter-Glo luminescence, 24 h; 330,000 tested, 1.4% active; inhibition, % at 10 µM;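 active = inhibition of 40% or more at the single tested concentration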;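 note: wild-type TIM10 isogenic control strain grown at permissive 25 °C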
NALP1 yeast inh: NALP1 inflammasome inhibitors in reconstituted yeast, colorimetric, S. cerevisiae, triplicate retest. 280,000 tested, 0.61% active. AID 2071, 2009. S. cerevisiae NALP1/ASC/caspase-1 growth, X-gal OD620, 72 h. inhibition, % at 10 µM; in the data active = inhibition mostly above about 24%, no sharp cut-off; inactive = mostly below about 32%
SKKanGAS inh: S. pyogenes SKKanGAS growth inhibitors in kanamycin, primary screen, streptokinase expression inhibitor project, SKKanGAS strain, BacTiter-Glo luminescence; 6 h; inhibition, % at 7.5 µM; 300,000 tested, 1.3% active; AID 1662, 2009;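 active = mean replicate score, as percent of positive control median, at least 50; inconclusive = mean below 50 but one replicate at or above 50; inactive = mean and every replicate below 50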;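 note: strain carries kanamycin resistance gene driven by streptokinase promoter and grows in 40 µg/ml kanamycin; loss of luminescence reflects streptokinase promoter inhibition or plain growth inhibition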
tim10-1 inh: growth inhibitors of tim10-1 mutant yeast, primary screen, luminescence, uHTS. 330,000 tested, 2.2% active. inhibition, % at 20 µM. S. cerevisiae tim10-1 ts strain growth, BacTiter-Glo, 24 h. AID 463190, 2010;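 active = inhibition of at least 40%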;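 note: mutant grown at 25 °C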
tim23-1 inh: growth inhibitors of tim23-1 mutant yeast, primary screen, luminescence, uHTS; AID 463212, 2010; 330,000 tested, 1.3% active; S. cerevisiae tim23-1 growth, BacTiter-Glo luminescence, 24 h; inhibition, % at 20 µM;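 active = growth inhibition of the mutant yeast at or above 50%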;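 note: temperature-sensitive mutant grown at 25 °C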
PfHsp90 yeast 2: growth inhibition of PfHsp90-expressing yeast, primary screen, antimalarial PfHsp90 inhibitor project, S. cerevisiae, BacTiter-Glo luminescence, single point, set 2. BacTiter-Glo ATP, 48 h; yeast lacking PDR1 and PDR3 efflux regulators. inhibition, % at 9.4 µM. 310,000 tested, 0.32% active. AID 504621, 2011;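 active = every replicate shows inhibition above about 80%, whatever the replicate mean, limit read from the data; inconclusive = mean inhibition reaches the set limit but some replicate falls short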
Numbers stand for hits. Most compounds without a hit are left out; they make up all but 4.8% or so of the library.

Cc1occc1C(=O)N/N=C/C1=C(N2CCOCC2)C(=C\c2ccc(Cl)cc2Cl)/CC1 was read as TIM10 inh inactive, NALP1 yeast inh inactive, SKKanGAS inh inactive, tim10-1 inh inactive, tim23-1 inh inactive and PfHsp90 yeast 2 inactive.
`COc1ccc(/C=N/NC(=O)CC(=O)NCc2cccnc2)cc1` gave TIM10 inh inactive, NALP1 yeast inh 23, SKKanGAS inh inactive, tim10-1 inh inactive, tim23-1 inh inactive and PfHsp90 yeast 2 inactive.
Cc1ccc(NS(=O)(=O)c2ccc(Cl)c(NC(=S)NC(=O)C3CCCCC3)c2)cc1Cl was read as TIM10 inh inactive, NALP1 yeast inh inactive, SKKanGAS inh 84, tim10-1 inh inactive, tim23-1 inh inactive and PfHsp90 yeast 2 inactive.
O=S(=O)(Nc1ccc(O)c(Sc2nc3ccccc3s2)c1)c1cccc2ccccc12 was read as TIM10 inh inactive, NALP1 yeast inh inactive, SKKanGAS inh 81, tim10-1 inh inactive, tim23-1 inh inactive and PfHsp90 yeast 2 inactive.
CC(/C=C/c1ccccc1)=N\Nc1nc(C)cc(C)n1 was read as TIM10 inh inactive, NALP1 yeast inh inactive, SKKanGAS inh inactive, tim10-1 inh inactive, tim23-1 inh inactive and PfHsp90 yeast 2 inactive.
`O=C(CCCn1c(SCc2cc(=O)n3cc(Cl)ccc3n2)nc2ccccc2c1=O)NCC1CCCO1` (stereo not drawn) gave TIM10 inh inactive, SKKanGAS inh inactive, tim10-1 inh inactive, tim23-1 inh inactive and PfHsp90 yeast 2 inactive.
`Nc1sc(-c2ccccc2)cc1C(=O)N/N=C/c1ccc(Cl)cc1` gave TIM10 inh inactive, NALP1 yeast inh inactive, SKKanGAS inh 95, tim10-1 inh inactive, tim23-1 inh inactive and PfHsp90 yeast 2 inactive.
Screening CC(C)NS(=O)(=O)c1ccc(OCC(=O)Nc2ccc(F)cc2F)cc1 returned TIM10 inh inactive, NALP1 yeast inh inactive, SKKanGAS inh inactive, tim10-1 inh inactive, tim23-1 inh inactive and PfHsp90 yeast 2 inactive.
O=S(=O)(c1cnc(Cl)c(Br)c1)N1CCCCCC1 was read as TIM10 inh inactive, NALP1 yeast inh inactive, SKKanGAS inh inactive, tim10-1 inh inactive, tim23-1 inh inactive and PfHsp90 yeast 2 inactive.
Screening COc1ccc(-c2noc(C(C)n3nc(C)c([N+](=O)[O-])c3C)n2)cc1OC (stereo not drawn) returned TIM10 inh inactive, NALP1 yeast inh inactive, SKKanGAS inh inactive, tim10-1 inh inactive, tim23-1 inh inactive and PfHsp90 yeast 2 inactive.
Screening CC1Cc2ccccc2N1C(=O)c1ccc2snnc2c1 (stereo not drawn) returned TIM10 inh inactive, NALP1 yeast inh inactive, tim10-1 inh inactive and tim23-1 inh inactive.
For CC(C)c1ccc(OCC(=O)NNC(=S)NC(=O)c2cccs2)c(Br)c1 the results were TIM10 inh inactive, NALP1 yeast inh inactive, SKKanGAS inh 78, tim10-1 inh inactive, tim23-1 inh inactive and PfHsp90 yeast 2 inactive.
For CCCC(=O)Nc1ccc2oc(-c3ccc(OC)c(Br)c3)nc2c1 the results were TIM10 inh inactive, NALP1 yeast inh inactive, SKKanGAS inh inactive, tim10-1 inh inactive, tim23-1 inh inactive and PfHsp90 yeast 2 inactive.
Screening COc1ccccc1N1CCN(C(=O)CSc2nnc(NC(=O)c3ccco3)s2)CC1 returned TIM10 inh inactive, NALP1 yeast inh inactive, SKKanGAS inh inactive, tim10-1 inh inactive, tim23-1 inh inactive and PfHsp90 yeast 2 inactive.
`C[C@@H]1Cc2c(O)c(O)cc(O)c2C(=O)O1` gave TIM10 inh inactive, NALP1 yeast inh inactive, SKKanGAS inh inactive, tim10-1 inh inactive, tim23-1 inh inactive and PfHsp90 yeast 2 inactive.
`O=S(=O)(NCc1ccccc1)c1ccc(Cl)cc1` gave TIM10 inh inactive, NALP1 yeast inh inactive, SKKanGAS inh inactive, tim10-1 inh inactive, tim23-1 inh inactive and PfHsp90 yeast 2 inactive.
`CCOc1cc(/C=C2/NC(=S)NC2=O)ccc1OCc1ccc([N+](=O)[O-])cc1` gave TIM10 inh inactive, NALP1 yeast inh inactive, SKKanGAS inh 74, tim10-1 inh inactive and tim23-1 inh inactive.
COc1ccccc1Oc1ccc2c(c1)C(=O)N(c1ccc(O)cc1)C2=O was read as TIM10 inh inactive, NALP1 yeast inh 28, tim10-1 inh inactive and tim23-1 inh inactive.
Cc1cc(C)c2sc(NNC(=O)c3ccc(S(=O)(=O)N4CCc5ccccc5C4)cc3)nc2c1 was read as TIM10 inh inactive, NALP1 yeast inh inactive, SKKanGAS inh 65.4, tim10-1 inh inactive, tim23-1 inh inactive and PfHsp90 yeast 2 inactive.
For COC(=O)[C@@H](NC(=O)CCc1nnc(-c2ccsc2)o1)C(C)C the results were TIM10 inh inactive, NALP1 yeast inh inactive, SKKanGAS inh inactive, tim10-1 inh inactive, tim23-1 inh inactive and PfHsp90 yeast 2 inactive.
Screening Cc1ccsc1/C=C/c1ccc2cccc(O)c2n1 returned TIM10 inh inactive, NALP1 yeast inh inactive, SKKanGAS inh 100.6, tim10-1 inh inactive, tim23-1 inh inactive and PfHsp90 yeast 2 inactive.
`O=c1cc(-c2ccccc2)nc(Sc2ccc([N+](=O)[O-])cc2[N+](=O)[O-])[nH]1` gave TIM10 inh inactive, SKKanGAS inh inactive, tim10-1 inh inactive, tim23-1 inh inactive and PfHsp90 yeast 2 inactive.
COCCCNC(=O)C[C@H]1C[C@H](C(=O)N2CCOCC2)[C@@]2(C)c3[nH]c4cc(-c5ccco5)ccc4c3CCN2C1=O was read as TIM10 inh inactive, tim10-1 inh inactive, tim23-1 inh inactive and PfHsp90 yeast 2 inactive.
For COc1ccc(C(=O)c2ccc(N3CCN(C4CC(=O)NC4=O)CC3)cc2)cc1F (stereo not drawn) the results were TIM10 inh inactive, NALP1 yeast inh inactive, SKKanGAS inh 73, tim10-1 inh inactive, tim23-1 inh inactive and PfHsp90 yeast 2 inactive.
O=C(NC1CCCCC1)C(Cc1ccccc1)N1C(=O)C2C3CCC(C3)C2C1=O (stereo not drawn) was read as TIM10 inh inactive, NALP1 yeast inh inactive, SKKanGAS inh inactive, tim10-1 inh inactive, tim23-1 inh inactive and PfHsp90 yeast 2 inactive.
Screening S=C1SCN(Cc2cccnc2)CN1Cc1cccnc1 returned TIM10 inh inactive, NALP1 yeast inh 69, SKKanGAS inh inactive, tim10-1 inh inactive, tim23-1 inh inactive and PfHsp90 yeast 2 85.
COc1ccc(CCN(C)C2CC(=O)N(c3ccccc3)C2=O)cc1OC (stereo not drawn) was read as TIM10 inh inactive, NALP1 yeast inh 56, SKKanGAS inh inactive, tim10-1 inh inactive, tim23-1 inh inactive and PfHsp90 yeast 2 inactive.
For Oc1ccc(Cl)c2cccnc12 the results were PfHsp90 yeast 2 108.
Screening O=C(NCc1nc(-c2ccc(C(F)(F)F)cc2)no1)Nc1cc(Cl)cc(Cl)c1 returned TIM10 inh inactive, SKKanGAS inh 109, tim10-1 inh inactive, tim23-1 inh inactive and PfHsp90 yeast 2 inactive.
Screening O=C(O)/C=C/c1cn(-c2ccccc2)nc1-c1cc2ccccc2o1 returned TIM10 inh inactive, NALP1 yeast inh inactive, SKKanGAS inh inactive, tim10-1 inh inactive, tim23-1 inh inactive and PfHsp90 yeast 2 90.
COc1ccc(S(=O)(=O)NC(C)C)cc1C(=O)N1CCOCC1 was read as TIM10 inh inactive, NALP1 yeast inh inactive, SKKanGAS inh inactive, tim10-1 inh inactive and tim23-1 inh inactive.
